# Screens from PubChem.
# TROY signal inh: blocks TROY-dependent signaling in reporter cells; Q293 LMP1-TROYcd NF-kB luciferase reporter, 4 h; inhibition, % at 10 µM; hit rate 0.98% among 360,000;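 active = compounds whose plate-normalised and pattern-corrected inhibition of the luciferase reporter signal at the single screening dose is 50% or more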
# HIF-2a inh: inhibitors of HIF-2a; 786-0 RCC cells HIF-2a reporter, luciferase luminescence, overnight; inhibition, % at 18.8 µM; hit rate 0.72% among 360,000; AID 624352;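 active = inhibition of the luminescence signal of 40% or more relative to plate controls, in a single-dose primary screen at 18.75 µM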
# TWEAK Fn14 block: inhibitors of TWEAK-Fn14 interaction signaling; TWEAK-stimulated Fn14 reporter cells, luciferase luminescence, 8 h; inhibition, % at 10 µM; hit rate 2% among 360,000; AID 1159606; in the data active = inhibition above about 50%
# CF NFkB block: cystic fibrosis NF-kB activation inhibition. KKLEB NF-kB-GFP reporter, PAF-induced, GFP fluorescence overnight. inhibition, % at 5 µM. hit rate 0.86% among 360,000. AID 588850;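 active = at least 50% inhibition at 5 µM, scaled per plate between neutral and stimulator controls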;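 note: PAF is a Pseudomonas aeruginosa culture filtrate used as stimulus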
# Peg3 prom inh: reduces Peg3 promoter-driven luciferase expression in HeLa; HeLa PEG-Prom luciferase reporter, luminescence, overnight; inhibition, % at 20 µM; hit rate 1.7% among 360,000; AID 588405;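 active = inhibition of at least 50% at 20 µM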
# KKLEB cytotox: CF airway cell cytotoxicity counter-screen | activity change (cytotoxicity), % at 5 µM | hit rate 0.36% among 360,000 | KKLEB CF airway cells viability, ATPlite luminescence, overnight; active compounds read low; cells stimulated with P. aeruginosa culture filtrate;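 active = corrected activity change at or below -50% at 5 µM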
# Mdm2-MdmX confirm: Mdm2/MdmX (human) interaction inhibition, confirmed; SaOS-2 split-luciferase Mdm2/MdmX complementation, luminescence; shares compounds with HIF-2a inh; AID 504601; hit rate 99% among 740; inhibition, % at 8 µM;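 active = mean inhibition of the luminescence signal across two replicates at or above 26 percent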
# Target sequence (O15151 whole entry, looked up): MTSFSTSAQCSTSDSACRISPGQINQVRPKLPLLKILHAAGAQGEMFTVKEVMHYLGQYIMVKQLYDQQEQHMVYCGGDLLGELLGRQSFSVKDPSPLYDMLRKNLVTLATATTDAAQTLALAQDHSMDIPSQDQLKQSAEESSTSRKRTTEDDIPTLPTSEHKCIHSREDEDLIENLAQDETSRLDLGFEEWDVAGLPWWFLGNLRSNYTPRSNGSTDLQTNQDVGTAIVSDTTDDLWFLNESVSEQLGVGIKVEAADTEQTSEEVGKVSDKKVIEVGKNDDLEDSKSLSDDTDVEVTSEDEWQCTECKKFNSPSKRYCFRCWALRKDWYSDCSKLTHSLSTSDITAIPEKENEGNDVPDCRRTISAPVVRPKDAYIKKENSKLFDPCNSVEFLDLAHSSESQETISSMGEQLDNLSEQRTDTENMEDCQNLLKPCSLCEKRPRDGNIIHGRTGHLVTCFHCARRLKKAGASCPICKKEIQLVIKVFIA
# Target sequence (Q00987 whole entry, looked up): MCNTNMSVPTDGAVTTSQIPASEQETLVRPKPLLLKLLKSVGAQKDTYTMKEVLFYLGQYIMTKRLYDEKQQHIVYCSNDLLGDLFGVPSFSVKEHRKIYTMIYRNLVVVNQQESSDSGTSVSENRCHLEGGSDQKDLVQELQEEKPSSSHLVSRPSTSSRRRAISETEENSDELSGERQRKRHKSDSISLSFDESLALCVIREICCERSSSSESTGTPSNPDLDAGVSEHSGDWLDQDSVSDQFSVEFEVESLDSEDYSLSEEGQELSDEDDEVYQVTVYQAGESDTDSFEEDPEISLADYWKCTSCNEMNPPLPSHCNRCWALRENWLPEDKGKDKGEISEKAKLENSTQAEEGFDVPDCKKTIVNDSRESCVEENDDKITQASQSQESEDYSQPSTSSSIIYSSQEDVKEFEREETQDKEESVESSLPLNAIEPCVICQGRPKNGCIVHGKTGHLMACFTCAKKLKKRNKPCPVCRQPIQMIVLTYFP
# HIF-2a conf: HIF-2a inhibition, single concentration confirmation; inhibition, % at 18.8 µM; 786-0 RCC cells, HIF-2a luciferase reporter luminescence, overnight; hit rate 56% among 1,800; shares compounds with HIF-2a inh;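 active = mean inhibition across four replicates of at least 40 percent at the single tested concentration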
# HIF-1a cs: counter-screen for HIF-2a inhibitors: HIF-1a inhibition in MiaPaCa-2 cells | shares compounds with HIF-2a inh | MiaPaCa-2 HIF-1a luciferase reporter, desferoxamine, overnight | inhibition, % at 18.8 µM | hit rate 72% among 1,800 | AID 651589;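 active = mean inhibition of the reporter signal across four replicates at the single tested dose of 50% or more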
# Numbers stand for hits; . = inactive; / = no result given. In the library only some 4% were active in any assay of this set; here they are far more common.
SMILES,TROY signal inh,HIF-2a inh,TWEAK Fn14 block,CF NFkB block,Peg3 prom inh,KKLEB cytotox,HIF-2a conf,HIF-1a cs,others
Cn1c(/C=C/c2ccc([N+](=O)[O-])o2)nc2ccccc2c1=O,.,75.5,.,.,110.5,.,.,104.7,Mdm2-MdmX confirm=102.5
Cc1nc([N+](=O)[O-])c(Br)n1Cc1ccc(Cl)c(Cl)c1,.,70.4,81.3,86.3,103.7,.,.,102.0,
O=C(CCN1C(=O)/C(=C\c2ccccc2)SC1=S)Nc1ccc(C(=O)O)cc1,.,.,.,.,.,.,/,/,
COc1ccc(CCCNC(=O)C2Cc3c(-c4cccc(C(C)=O)c4)ccnc3O2)cc1 (centres undefined),.,.,.,.,.,.,/,/,
O=C(NCc1ccccc1F)c1ccc(S(=O)(=O)N2CCCC2)cc1,.,.,.,.,.,.,/,/,
COc1ccc(Cl)c2sc(N(CCN(C)C)C(=O)CCS(=O)(=O)c3ccc(C)cc3)nc12,.,.,.,.,.,.,/,/,
Cc1c(NC(=O)c2ccc(C(=O)Nc3c(C)n(C)n(-c4ccccc4)c3=O)cc2)c(=O)n(-c2ccccc2)n1C,.,.,.,.,.,.,/,/,
O=C(Nc1cc(S(=O)(=O)N2CCCCC2)ccc1Oc1ccccc1)C1=COCCO1,.,.,.,.,.,.,/,/,
COc1ccc(NS(=O)(=O)NC(=O)c2c[nH]c3ccccc23)cc1,.,.,.,.,.,.,/,/,
C=C1CC[C@@H]2[C@](C)(CCC[C@@]2(C)/C=C/[C@@H](O)C(C)(C)O)[C@H]1CC(=O)NCCS(=O)(=O)O,.,.,.,.,.,.,/,/,
NS(=O)(=O)c1ccc(NC(=S)Nc2ccn(Cc3cccc4ccccc34)n2)cc1,.,.,.,.,.,.,/,/,
CN(C(=O)CSc1cc(C(=O)c2nccn2C)c2ccccc2n1)c1ccccc1,.,50.1,.,.,.,.,.,51.7,
O=C(Nc1ccccc1C(=O)NCc1ccco1)Nc1cccc2ccccc12,.,54,.,.,.,.,.,.,
O=C(Nc1cccc(F)c1)/C(=C/c1ccco1)NC(=O)c1ccco1,.,.,.,.,.,.,/,/,
O=C(O)c1cccc(CSc2nnc(-c3ccc(Cl)cc3)o2)c1,.,70,.,.,.,.,80,.,
Cc1ccccc1-n1nc(C(=O)c2cccs2)cc(-c2nc3ccccc3[nH]2)c1=N,.,.,.,.,.,.,/,/,
COc1ccc(S(=O)(=O)N(CCCN2CCOCC2)Cc2cccc(OC)c2OC)cc1,.,.,.,.,.,.,/,/,
OCC1(CCCc2ccccc2)CCN(C2CCSCC2)CC1,.,.,.,.,.,.,/,/,
COc1ccccc1Oc1cc(C#N)c(C#N)cc1-n1nnc2ccccc21,.,46,.,.,.,.,.,54,
N#CC1c2ccccc2C=CN1C(=O)N(c1ccccc1)c1ccccc1 (centres undefined),.,77.4,94.3,.,.,.,.,107.9,
Oc1cccc(Nc2nc(N3CCOCC3)nc(N3CCOCC3)n2)c1,.,49,.,.,.,.,.,76,
c1ccc(-c2nc(-c3ccncc3)no2)cc1,.,.,.,.,.,.,/,/,
CN1CCN(S(=O)(=O)c2ccc(N(C)Cc3c(F)cccc3Cl)nc2)CC1,.,.,.,.,.,.,/,/,
CCOc1ccc2nc(C)cc(Nc3cccc([N+](=O)[O-])c3)c2c1,.,62.9,.,.,91.7,.,.,101.2,Mdm2-MdmX confirm=103.2
COc1ccc(NC(C)=O)cc1CNC(=O)CN1CCOCC1,.,.,.,.,.,.,/,/,
SMILES,TROY signal inh,HIF-2a inh,TWEAK Fn14 block,CF NFkB block,Peg3 prom inh,KKLEB cytotox,HIF-2a conf,HIF-1a cs,others
CCn1nnc2cc(C(=O)Nc3cc(OC)cc(OC)c3)ccc21,.,.,.,.,.,.,/,/,
COc1cc(/C=C(/C(=O)c2cccs2)c2nc3ccccc3[nH]2)cc(OC)c1O,.,79,.,.,100,.,57,102,Mdm2-MdmX confirm=103
CN(Cc1cccs1)c1ncnc2sccc12,.,.,.,.,.,.,/,/,
COc1ccc(OC)c(NC(=O)c2nc(S(=O)(=O)Cc3ccccc3)ncc2Cl)c1,83,89,76,89,106,-105,99,104,Mdm2-MdmX confirm=103
N=c1nc(SCCC(=O)O)ss1,.,69,.,.,.,.,73,.,
CC(=O)CC1OC(=O)C(Br)=C1NCc1ccccc1 (centres undefined),.,42.5,.,.,103.7,.,.,75.5,
CCCC(=O)NC(c1ccccc1OC)c1ccc2cccnc2c1O (centres undefined),.,.,.,.,58,.,/,/,Mdm2-MdmX confirm=87
CCOC(=O)Cc1ccc(NC(=O)c2ccc(C(C)(C)C)cc2)cc1,.,90,.,.,.,.,97,77,
CCOc1cc(/C=N/Nc2cccc(C(=O)O)c2)ccc1OC(=O)c1ccccc1,.,87.4,.,.,65.0,.,90.4,.,
Cc1ccc(CNC(=O)COC(=O)CCCOc2ccc(Cl)cc2Cl)cc1,.,62,.,.,.,.,70,57,
Cn1nnnc1Sc1c(Cl)cccc1[N+](=O)[O-],.,.,.,.,.,.,/,/,
CCOC(=O)C1=CCN(S(=O)(=O)c2ccccc2C)C1c1cccc(Cl)c1 (centres undefined),/,.,/,/,/,/,/,/,
O=C(O)CCC1(c2ccccc2)NC(=O)NC1=O (centres undefined),.,44,.,.,.,.,.,.,
COc1cc(C2c3c(-c4cc(Cl)c(C)cc4O)n[nH]c3C(=O)N2Cc2cccnc2)ccc1O (centres undefined),.,43.3,.,.,.,.,.,60.5,
CN(C)CCNC(=O)c1cc2c(s1)-c1ccc(Cl)cc1SC2,.,.,105,.,110,.,/,/,Mdm2-MdmX confirm=103
Cc1ccc2nc(NCC(=O)O)nc(-c3ccccc3)c2c1,.,.,.,.,.,.,/,/,
O=C(Nc1ccc(Cl)cc1)/C(=C/c1cccc(O)c1)c1nc2ccccc2s1,83,91,104,90,101,-91,95,106,Mdm2-MdmX confirm=102
O=C(Nc1ccc(F)cc1)c1nc(S(=O)(=O)Cc2ccccc2)ncc1Cl,69,86,79,101,100,-75,99,60,Mdm2-MdmX confirm=102
O=C(O)c1cccc(N/N=C/c2sc(N3CCOCC3)nc2-c2ccccc2)c1,.,.,.,.,.,.,/,/,
CCOC(=O)c1ccc(N=c2sc(C(=O)OC)cc(=O)n2Cc2ccco2)cc1,.,82,64,.,100,.,65,106,
